GLS inhibitor: inhibitors of human glutaminase (GLS); O94925; GLS enzymatic activity, qHTS titration; Potency, µM (doses to about 45.5 µM), most hits filed as inhibitors; actives 0.21% (n = 410,000)
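Read-out is an Amplex red fluorescence increase coupled through glutamate oxidase and HRP, measured before and after 30 min room-temperature incubation. hKGA is in 45 mM KH2PO4 (pH 8.2) with 0.02% Tween-20; glutamine added as 1mM solution.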
HP1b binding inh: blocks HP1-beta chromodomain binding to methylated histone tails; AlphaScreen HP1-beta / biotin-H3K9me3 peptide binding; AID 540317; actives 0.56% (n = 390,000); Potency, µM (doses to about 114 µM), most hits filed as inhibitors; note: nearly all actives have a fitted effect of over 70% in size
Target sequence (P83916 whole entry, looked up): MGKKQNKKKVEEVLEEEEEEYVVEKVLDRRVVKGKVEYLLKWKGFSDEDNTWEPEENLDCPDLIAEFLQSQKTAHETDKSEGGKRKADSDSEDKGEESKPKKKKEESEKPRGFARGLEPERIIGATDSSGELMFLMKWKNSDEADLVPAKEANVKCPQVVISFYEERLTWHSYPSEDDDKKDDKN
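HP1-beta protein (50 nM final) preincubated 30 min at room temperature with biotinylated H3(1-18)K9me3 peptide (50 nM) in PBS pH 7.4, 0.01% Tween-20, then compound added for 30 min. AlphaScreen streptavidin donor/nickel chelate acceptor beads (10 ug/mL final), 30 min dark, luminescence read.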
JMJD2A Tudor: inhibitors of human JMJD2A Tudor domain. O75164. AlphaScreen JMJD2A-Tudor / H3K4me3 peptide binding. Potency, µM (series often up to 114 µM), most hits filed as inhibitors. actives 4.4% (n = 390,000). AID 504339; note: nearly all actives have a fitted effect of over 50% in size
BAZ2B block: BAZ2B (human) inhibition | Q9UIF8 | AlphaScreen BAZ2B-H3K14Ac peptide displacement | Potency, µM (highest dose often 114 µM), hits mostly inhibitors | actives 4.4% (n = 360,000); note: nearly all actives have a fitted effect of over 60% in size
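Multi-concentration screen (max 110 uM) measuring displacement of acetylated histone H3 peptide from BAZ2B by AlphaScreen, using 50 nM protein, 50 nM peptide and 10 ug/mL streptavidin donor plus Ni-chelate acceptor beads.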
G9a inh: G9a (human) methyltransferase inhibition | AID 504332 | actives 8.8% (n = 350,000) | Q96KQ7 | Potency, µM (doses to about 102 µM), most hits filed as inhibitors | G9a H3K9 monomethylation, AlphaScreen, 2 h; note: nearly all actives have a fitted effect of over 75% in size
Target sequence (Q96KQ7 913-1193 limits assumed): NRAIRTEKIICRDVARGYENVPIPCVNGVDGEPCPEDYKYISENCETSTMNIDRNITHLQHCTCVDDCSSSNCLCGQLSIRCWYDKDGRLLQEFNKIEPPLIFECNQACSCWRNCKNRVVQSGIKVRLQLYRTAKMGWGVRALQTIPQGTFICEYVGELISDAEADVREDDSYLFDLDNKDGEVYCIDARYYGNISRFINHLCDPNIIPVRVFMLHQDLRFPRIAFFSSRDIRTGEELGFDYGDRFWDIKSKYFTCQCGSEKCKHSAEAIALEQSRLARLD
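Readings reflect AlphaScreen signal from monomethyl-H3K9 antibody detection. HMT at 20 nM; substrate b-H3K9 500 nM; cofactor SAM 20 uM; 2 h RT reaction; compounds tested as titrations in qHTS with 15 min preincubation.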
Numbers stand for hits; n = inactive; u = inconclusive; x = not tested or not shown; [ ] = dose if it differs, or a comment. Hits are enriched below; roughly 10% of the tested compounds scored in any of these assays. Calls come from the whole dose curve; as a rule, active = well fitted curve in the direction sought with a large enough effect; inconclusive = small, poorly fitted or top-dose-only effect, or another doubt; inactive = no such curve, though single readings can be large; an effect the other way counts as inactive or inconclusive.

SMILES | GLS inhibitor | HP1b binding inh | JMJD2A Tudor | BAZ2B block | G9a inh
C/C(=N\NC(=O)c1cc(O)ccc1O)c1cccc(NC(=O)c2ccc(Cl)cc2)c1 | u | u | u | u | 16µM
Cc1ccc(Cn2cc(CCC(=O)NC3CCCCC3)c3ccccc32)cc1 | n | n | n | n | n
N#Cc1nc(-c2ccco2)oc1N1CCc2ccccc2C1 | n | u | u | 25.1µM | u
COc1ccc(/C=C/C(=O)Nc2ccc(-n3nncc3-c3ccc(OC)c(OC)c3)cc2)cc1OC | n | n | n | n | 50µM
Cc1cnc(NC(=O)c2sc3ccccc3c2Cl)s1 | n | n | n | n | n
COC(=O)C1CCN(C(=O)CSc2nc3ccc(OC)cc3[nH]2)CC1 | n | n | n | n | 50µM
N#C/C(=C\c1ccc(OCc2ccc(Cl)cc2)cc1)C(=O)Nc1cccc(C(=O)O)c1 | n | n | u | 56.2µM | u
Cn1ccc(C(=O)Nc2sc3c(c2C(N)=O)CCCCC3)n1 | n | n | n | n | 22µM
Cc1cc(C(=O)CCC(=O)N2CCN(c3ccccc3O)CC2)c(C)s1 | n | n | n | n | n[12.7 µM]
CCOC(=O)CSc1nc2c(sc(=S)n2-c2ccccc2OC)c(=O)n1Cc1ccco1 | n | n | n | n | 45µM
CCC(=O)N1c2ccc(S(=O)(=O)NCc3ccc(F)cc3)cc2CC1C (stereo unspecified) | n | n | n | x | n
CCOc1ccc(-c2ccc(C=O)o2)c([N+](=O)[O-])c1 | n | n | n | u | u
Clc1cccc(-c2nnc(SCc3nc4ccccc4[nH]3)n2Cc2ccco2)c1 | n | n | u | u | 40µM
CC1(C)Cc2c(C#N)c(N)n(-c3ccccc3)c(=S)c2CO1 | n | n | n | n | x
CCOC(=O)c1ccc(S(=O)(=O)NCC(c2ccc(N(C)C)cc2)c2c[nH]c3ccccc23)cc1 (stereo unspecified) | n | 32µM | 11µM | 10µM | u
Cc1cccc(-c2nc(CSc3nncn4c3cc3oc(C)cc34)c(C)o2)c1 | n | n | n | n | n
C(=C\c1ccccc1)/CSc1nnc(-c2ccccn2)n1Cc1ccco1 | n | n | u | n | 16µM
CCOC(=O)[C@]12CCCC=C1N(Cc1cccc3ccccc13)C(=O)[C@H](CC(=O)NCCCOC)C2 | n | x | x | x | x
COc1ccccc1/C=C/C=N/N1CCN(Cc2ccc(Cl)cc2)CC1 | n | 39.8µM | 44.7µM | 31.6µM | u
CN(CCOCCOc1ccc(Cl)cc1Br)Cc1ccccc1 | n | n | n | n | n
O=C(CSc1nnc(CNC(=O)c2ccco2)o1)Nc1ccccc1F | n | n | n | n | 25.1µM
O=c1c2c([nH]c3ccccc13)C(=C1CCCC1)CC2 | n | n | n | u | 35µM
CCOC(=O)c1c(NC(=O)CSc2nnc(CNc3ccc(OC)cc3)n2C)sc(C)c1C | n | 20µM | 50µM | 45µM | u
Cc1ccc(S(=O)(=O)c2c(COC(=O)c3ccccc3Cl)c(-c3ccccc3)nn2C)cc1 | n | n | n | 6.31µM | n
C/C(=N\NC(=O)c1ccc(Cl)c(Cl)c1)c1ccccn1 | n | n | u | 7.9µM | n
SMILES | GLS inhibitor | HP1b binding inh | JMJD2A Tudor | BAZ2B block | G9a inh
N/C(=N\OS(=O)(=O)c1ccc2ccccc2c1)c1cccnc1 | n | n | n | u | u
Cc1ccc2cc(C3CC(c4ccco4)=NN3S(=O)(=O)c3ccccc3)c(Cl)nc2c1 (stereo unspecified) | n | n | n | n | 50µM
N#C/C(=C(\O)c1cc(Cl)sc1Cl)c1nc2ccccc2[nH]1 | n | n | n | 70.8µM | n
C/C(=C\C(=O)c1ccncc1)Nc1ccccc1O | n | n | n | n | n
CCOc1ccc(C2=C(C(=O)CC)Sc3nncn3N2C(=O)CC)cc1 | n | n | n | n | n
Cn1sc(NC(=O)c2ccc(Cl)cc2)nc1=O | n | n | n | n | 40µM
COc1ccc(C(c2nnnn2CCc2ccccc2)N2CCN(C3CCCC3)CC2)cc1OC (stereo unspecified) | n | n | n | u | 50µM
CCn1c(SCc2nc3sc(C(=O)O)c(C)c3c(=O)[nH]2)nnc1-c1ccc(Cl)cc1 | n | n | n | 56µM | u
CCCc1cc(=O)[nH]c(SCC(=O)N2N=C(c3ccc(Cl)cc3)CC2c2ccco2)n1 (stereo unspecified) | n | n | n | n | u
CN(C)c1ncc2nc(-c3ccccc3)c(=O)n(-c3ccccc3)c2n1 | x | x | x | x | n[0.501 µM]
Cc1cc(C(=O)Nc2ccc(Nc3ccccc3)cc2)ccc1[N+](=O)[O-] | 16µM | 22µM | 10µM | n | n[0.501 µM]
Cc1cc(C)cc(C(=O)Nc2ccc(N3CCN(C(=O)c4ccco4)CC3)cc2)c1 | n | n | n | n | x
C=CCNc1ccc(N2C(=O)CCCC2=O)cc1[N+](=O)[O-] | n | n | n | n | n[2.33 µM]
CCOc1ccc(NC(=O)Cn2c(=O)c(CNc3ccc(OC)cc3)cc3ccc(OC)cc32)cc1 | n | n | n | n | u
NC(=O)CSc1nnc(Cc2csc(Nc3ccccc3)n2)n1Cc1ccccc1 | n | n | u | n | 35µM
COCCCn1c(SCC(N)=O)nnc1-c1ccccc1 | n | n | n | n | n
CC1CC(C)CN(CCOc2ccc(Cl)cc2Cl)C1 (stereo unspecified) | n | u | 2.82µM | 56.2µM | u
COc1cc(C(C)=NNC(=O)c2ccncc2)ccc1O | n | n | 32µM | x | x
Clc1cccc(N/N=C/c2ccc(N3CCOCC3)cc2)c1 | n | n | u | n | 32µM
CCNC(=O)C1CCCN(C(=O)c2ccc(C#N)cc2)CC1 (stereo unspecified) | n | x | x | x | x
Cc1cc(/C=C2/NC(=O)NC2=O)c(C)n1-c1sc2c(c1C#N)CCCC2 | n | n | u | u | n[12.7 µM]
COC(=O)N1CCC2(CCCN(c3ncccn3)C2)CC1 | x | x | x | x | n[12.7 µM]
COCCn1nnnc1C(c1ccc(OC)cc1)N1CCN(C(=O)c2ccco2)CC1 (stereo unspecified) | n | n | n | n | u
Cc1ccc(Nc2nc(N)nc(CN3CCN(Cc4ccc5c(c4)OCO5)CC3)n2)cc1 | n | n | u | 56µM | n[12.7 µM]
Cc1cc(=O)oc2cc(OC(=O)c3ccccc3)ccc12 | n | n | n | n | u
COc1cc(C2CC(=O)C3=C(C2)Nc2ncnn2C3c2cccs2)cc(OC)c1OC (stereo unspecified) | n | n | n | n | n
C=CCOC(=O)c1[nH]c2c(c1C)C(=O)CC(c1ccco1)C2 (stereo unspecified) | n | 28µM | 20µM | 50µM | u
Cc1ccccc1Nc1c(-c2cccnc2)nc2ccccn12 | n | n | n[11.4 µM] | n | n
Cc1cc(=O)[nH]c(SCCOc2ccc(OC(C)C)cc2)n1 | n | n | u | n | 14.1µM
CCCC[C@]12Cc3ccccc3C(O1)c1c(cc(-c3ccccc3)oc1=O)O2 | x | x | x | u | n[2.33 µM]

Bioassay records deposited in PubChem BioAssay by National Center for Advancing Translational Sciences (NCATS).
